The target of assay [1] is Luciferin 4-monooxygenase (Photinus pyralis) (UniProt P08659). In words: qHTS assay to identify small molecule inhibitors of firefly luciferase (AID 1224835). Also: nearly all actives have a fitted effect of over 25% in size. The method, boiled down:
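Biochemical qHTS: compounds run as interplate titrations against purified firefly enzyme, with D-luciferin and ATP each at its KM concentration. Light output recorded by CCD imaging.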
In general terms: In qHTS, concentration-response curves come from the screen itself.

Assay [2] in a line: qHTS assay to identify small molecule agonists of the constitutive androstane receptor (CAR) signaling pathway - cell viability counter screen (AID 1224836). Also: nearly all actives have a fitted effect of over 45% in size. The method, boiled down: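 23 h treatment, 37 C, 5% CO2. Cell line: HepG2 stably expressing hCAR with a CYP2B6-2.2kb construct. Co-treatment: PK11195, 0.75 uM final. Read-out: CellTiter-Fluor fluorescence intensity.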
The nature of assay [3]: qHTS assay to identify small molecule antagonists of the constitutive androstane receptor (CAR) signaling pathway - cell viability counter screen (AID 1224837). Also: nearly all actives have a fitted effect of over 45% in size. The method, boiled down:
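HepG2 cells stably expressing hCAR and a CYP2B6-2.2kb reporter were plated and pre-incubated 4 hr at 37 C/5% CO2, then given compounds at 15 concentrations plus 50 nM CITCO (final). After 23 hr, viability was read by CellTiter-Fluor fluorescence.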

Assay [4] concerns the target Nuclear receptor subfamily 1 group I member 3 (Homo sapiens) (UniProt Q14994). Kind of assay: qHTS assay to identify small molecule agonists of the constitutive androstane receptor (CAR) signaling pathway (AID 1224839). Also: nearly all actives have a fitted effect of over 15% in size. Also: potency is read from the fitted curve at half-maximal effect. The method, boiled down: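 Compounds tested at 15 concentrations on HepG2 cells stably harbouring hCAR and CYP2B6-2.2kb reporter constructs, co-treated with PK11195 (0.75 uM final), 24 h at 37 C; luminescent reporter signal quantified.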

The nature of assay [5]: qHTS assay to identify small molecule antagonists of the estrogen related receptor signaling pathway with the pleiotropic PPARgamma coactivator (PGC) from Tox21 10K library - cell viability counter screen (AID 1224840; active = well fitted cell-killing curve with a large enough effect in the repeat runs, not every such curve was filed as active; also: nearly all actives have a fitted effect of over 40% in size). The method, boiled down: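 PGC/ERR cells were seeded at 2,000 cells/well and left 6 hours at 37 C/5% CO2 before pin-tool addition of compounds in DMSO. After 17.5 hours at 37 C, CellTiter-Fluor was added and fluorescence read 30 minutes later.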

The nature of assay [6]: qHTS assay to identify small molecule antagonists of the estrogen related receptor signaling pathway with the pleiotropic PPARgamma coactivator (PGC) from Tox21 10K library (AID 1224841; call rule not given here; also: actives are mostly falling curves and most rising ones were filed inactive; nearly all actives have a fitted effect of over 50% in size). The method, boiled down: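 PGC/ERR reporter cells were seeded at 2,000 cells/well and held 6 hours at 37 C/5% CO2 before pin-tool addition of compounds in DMSO. After 18 hours at 37 C, One-Glo was added and luminescence read after 30 minutes at room temperature.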

Assay [7] is described as follows: qHTS assay to identify small molecule agonists of the estrogen related receptor signaling pathway with the pleiotropic PPARgamma coactivator (PGC) from Tox21 10K library (AID 1224842). Also: nearly all actives have a fitted effect of over 15% in size. The method, boiled down:
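PGC/ERR reporter cell line, 2,000 cells per well, incubated 6 h at 37 C before 23 nL compound in DMSO was added. After 18 h at 37 C, One-Glo luminescence read following 30 min at room temperature.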

Assay [8] concerns the target Thyrotropin receptor (Homo sapiens) (UniProt P16473). In words: qHTS assay to identify small molecule agonists of the thyroid stimulating hormone receptor (TSHR) signaling pathway (AID 1224843; calls by dose curve; also: nearly all actives have a fitted effect of over 45% in size; also: potency is read from the fitted curve at half-maximal effect). The method, boiled down:
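TSHR-HEK293 cells in agonist mode, 30 min room-temperature step, then cAMP measured by competitive HTRF (cAMP-d2 with anti-cAMP cryptate) after 1 h at room temperature. Tested at 15 concentrations in triplicate.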

Assay [9] is described as follows: qHTS assay to identify small molecule agonists of the hypoxia (HIF-1) signaling pathway - cell viability counter screen (AID 1224844; calls by dose curve; also: nearly all actives have a fitted effect of over 50% in size). The method, boiled down:
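HRE-bla ME-180 cells in medium with 0.5% dialyzed FBS were preincubated 5 hrs at 37C, exposed to compounds for 17 hrs, then viability was read as CellTiter-Glo luminescence after 30 min at room temperature, in the reporter wells.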

Assay [10] in a line: qHTS assay to identify small molecule agonists of H2AX (AID 1224845; active = well fitted activation curve with a large enough effect in the signal ratio in the repeat runs, not every such curve was filed as active; the % refers to the signal ratio). The method, boiled down: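 Wild-type CHO-K1 cells, plated overnight, exposed 3hr at 37C to 15 concentrations (0.76% DMSO final). Lysed, then HTRF anti-pH2AX (S139) cryptate and anti-H2AX-d2 antibodies, 24 hr room temperature; 665/620 nm emission read.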
Assay [11] is described as follows: qHTS assay to identify small molecule agonists of the hypoxia (HIF-1) signaling pathway (AID 1224846; active = well fitted activation curve with a large enough effect in the signal ratio in the repeat runs, not every such curve was filed as active; the % refers to the signal ratio). The method, boiled down:
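HRE-bla ME-180 cells (beta-lactamase reporter under hypoxia response element) were plated at 2,000 cells/well in medium with 0.5% dialyzed FBS, rested 5 hrs, then given compounds in DMSO for 17 hrs at 37C, 5% CO2. Reporter induction was read with CCF4-AM FRET substrate.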

Assay [12] can be described thus: qHTS assay to identify small molecule agonists of H2AX - cell viability counter screen (AID 1224847; calls by dose curve; also: top concentration of the series differs between compounds; nearly all actives have a fitted effect of over 30% in size). The method, boiled down: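 Compounds tested at 15 concentrations were incubated 3 hr at 37C with wild-type CHO-K1 cells; cellular ATP-based luminescence (CellTiter-Glo) indicated viability.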
Assay [13] is described as follows: qHTS assay to identify small molecule antagonists of the estrogen related receptor (ERR) signaling pathway from Tox21 library (AID 1224848). Also: nearly all actives have a fitted effect of over 50% in size. The method, boiled down:
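ERR reporter cell line (from NTP) seeded 2,000 cells/well, rested 6 h at 37 C/5% CO2, then pin-dosed with compounds in DMSO. After 18 h at 37 C, ONE-Glo added; luminescence read after 30 min at room temperature.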

Assay [14] is described as follows: qHTS RealTime-Glo MT Cell Viability Assay in HEK293 cells - 32 hour (AID 1224868). Also: top concentration of the series differs between compounds; nearly all actives have a fitted effect of over 50% in size. The method, boiled down: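 Luminescence generated by NanoLuc from substrate produced by living HEK293 cells served as the viability signal. Each value reflects the reading at its stated time point during continuous 40 h compound exposure at 37 C.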
Assay [15] in a line: A CellTox Green Cytotoxicity Assay to monitor cytotoxicity in HEK293 cells - 0 hour (AID 1224869). Also: nearly all actives have a fitted effect of over 50% in size. The method, boiled down:
(§1)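 HEK293 cells premixed with CellTox Green dye were seeded at 600 cells/well and left 5 h at 37 C/5% CO2 before pin transfer of 23 nL compound in DMSO. Fluorescence from dye bound to dead-cell DNA was read during 40 h treatment.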

The nature of assay [16]: qHTS RealTime-Glo MT Cell Viability Assay in HepG2 cells - 40 hour (AID 1224870). Also: nearly all actives have a fitted effect of over 50% in size. The method, boiled down: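 HepG2 cells (600/well) mixed with RealTime-Glo MT reagent, settled 5 h at 37 C/5% CO2 before compound addition. Nonlytic NanoLuc luminescence from viable-cell prosubstrate reduction read repeatedly during 40 h treatment at 37 C.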
Assay [17] can be described thus: A CellTox Green Cytotoxicity Assay to monitor cytotoxicity in HEK293 cells - 40 hour (AID 1224871). Also: nearly all actives have a fitted effect of over 45% in size. The method, boiled down:
as §1

Assay [18] in a line: qHTS RealTime-Glo MT Cell Viability Assay in HepG2 cells - 24 hour (AID 1224867). Also: nearly all actives have a fitted effect of over 50% in size. The method, boiled down:
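Tox21 10K library screened in qHTS format on HepG2 cells carrying RealTime-Glo reagents. Compounds were added after a 5 h preincubation, and the luminescent signal from continuous culture was measured repeatedly during 40 h treatment.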

Assay [19] concerns the target Nuclear receptor subfamily 1 group I member 3 (Homo sapiens) (UniProt Q14994). In words: qHTS assay to identify small molecule antagonists of the constitutive androstane receptor (CAR) signaling pathway (AID 1224838). Also: nearly all actives have a fitted effect of over 40% in size. The method, boiled down: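 HepG2 cells stably co-transfected with hCAR and a CYP2B6-2.2kb luciferase reporter were seeded 4 h before compound addition at 15 concentrations. Cells were stimulated with 50 nM CITCO (final) for 24 h at 37 C; luciferase luminescence was then read.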

Assay [20] in a line: qHTS assay to identify small molecule agonists of the estrogen related receptor (ERR) signaling pathway from Tox21 library (AID 1224849; calls by dose curve; also: nearly all actives have a fitted effect of over 15% in size). As to conditions: ERR reporter cell line, ONE-Glo luciferase, 18 h; at 92.4 µM (top of the series) unless noted. The method, boiled down:
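ERR reporter cell line (NTP) seeded, rested 6 h at 37 C/5% CO2, then pinned with Tox21 compounds in DMSO. After 18 h at 37 C, ONE-Glo luciferase luminescence was read following 30 min at room temperature.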

A number with no mark means an inactive call. Records with an inconclusive call do not appear. Calls of active or inactive are those of the source. Unless noted, calls follow the shape of the dose curve; as a rule, active = well fitted curve in the direction sought with a large enough effect in the repeat runs; inconclusive = weak or mixed curves; inactive = no such curve, though single readings can be large; an effect the other way counts as inactive or inconclusive.
% is scaled to controls: 0 for no effect and ±100 for the full control effect.

Sequence of Luciferin 4-monooxygenase (Photinus pyralis) (P08659 whole entry, looked up): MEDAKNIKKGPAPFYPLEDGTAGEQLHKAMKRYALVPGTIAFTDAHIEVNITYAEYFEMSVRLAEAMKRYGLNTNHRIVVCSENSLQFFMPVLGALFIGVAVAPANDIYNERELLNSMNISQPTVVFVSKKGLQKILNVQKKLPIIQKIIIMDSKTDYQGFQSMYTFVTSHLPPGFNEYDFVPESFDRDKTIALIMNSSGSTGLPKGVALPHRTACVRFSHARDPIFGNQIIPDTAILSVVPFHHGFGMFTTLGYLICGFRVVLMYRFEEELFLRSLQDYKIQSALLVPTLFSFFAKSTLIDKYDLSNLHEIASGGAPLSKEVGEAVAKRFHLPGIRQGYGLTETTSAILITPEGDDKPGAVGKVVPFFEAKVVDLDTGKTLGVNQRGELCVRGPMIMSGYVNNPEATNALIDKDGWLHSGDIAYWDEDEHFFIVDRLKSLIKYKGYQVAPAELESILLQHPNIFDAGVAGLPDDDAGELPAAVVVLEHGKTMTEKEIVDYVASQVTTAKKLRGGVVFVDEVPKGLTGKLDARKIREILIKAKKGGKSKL
Sequence of Thyrotropin receptor (Homo sapiens) (P16473 whole entry, looked up): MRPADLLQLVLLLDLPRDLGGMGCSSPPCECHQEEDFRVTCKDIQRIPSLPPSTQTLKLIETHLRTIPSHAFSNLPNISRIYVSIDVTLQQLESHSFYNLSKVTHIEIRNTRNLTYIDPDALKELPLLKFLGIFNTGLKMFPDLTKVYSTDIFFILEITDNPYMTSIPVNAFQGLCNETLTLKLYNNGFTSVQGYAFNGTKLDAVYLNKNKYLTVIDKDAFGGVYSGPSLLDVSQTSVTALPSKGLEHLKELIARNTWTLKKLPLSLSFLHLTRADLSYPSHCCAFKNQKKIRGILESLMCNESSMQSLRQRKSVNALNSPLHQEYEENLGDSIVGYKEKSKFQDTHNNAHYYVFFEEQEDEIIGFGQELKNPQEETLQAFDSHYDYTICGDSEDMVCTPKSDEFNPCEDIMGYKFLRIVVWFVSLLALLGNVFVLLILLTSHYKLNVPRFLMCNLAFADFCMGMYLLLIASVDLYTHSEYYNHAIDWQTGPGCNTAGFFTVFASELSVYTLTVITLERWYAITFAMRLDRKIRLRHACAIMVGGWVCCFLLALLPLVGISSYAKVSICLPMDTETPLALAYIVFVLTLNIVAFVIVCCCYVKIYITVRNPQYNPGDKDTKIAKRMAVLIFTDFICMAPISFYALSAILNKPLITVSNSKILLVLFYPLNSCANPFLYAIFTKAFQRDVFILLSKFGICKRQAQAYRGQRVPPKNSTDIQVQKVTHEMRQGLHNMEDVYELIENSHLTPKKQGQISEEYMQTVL
Sequence of Nuclear receptor subfamily 1 group I member 3 (Homo sapiens) (Q14994 whole entry, looked up): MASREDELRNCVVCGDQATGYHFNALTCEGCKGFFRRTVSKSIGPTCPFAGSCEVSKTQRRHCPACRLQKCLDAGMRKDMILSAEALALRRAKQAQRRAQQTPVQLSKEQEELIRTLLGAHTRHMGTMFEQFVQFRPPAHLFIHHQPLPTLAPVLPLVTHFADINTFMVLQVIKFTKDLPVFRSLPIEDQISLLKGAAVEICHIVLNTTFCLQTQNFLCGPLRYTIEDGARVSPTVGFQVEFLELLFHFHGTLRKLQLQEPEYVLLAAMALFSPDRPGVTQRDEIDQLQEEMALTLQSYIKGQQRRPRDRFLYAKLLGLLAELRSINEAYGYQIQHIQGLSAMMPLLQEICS

In the case of `CCCCCCCCC1CCC(=O)O1` (stereo not given), the Potency result in assay [1], in [2], in assay [3], in [6], in assay [8] and in assay [12] was “inactive” in each case. Moreover, the Potency result in assay [13], in assay [14] and in assay [17] was “inactive” in each case. For the same compound, the Potency in assay [4] was 30.6 µM (active). For the same compound, the result in assay [5], in [7], in assay [9], in assay [10], in [11] and in [15] was inactive. The outcome in assay [16] was inactive.
Turning to `O=C(O)Cc1cn(-c2ccccc2)nc1-c1ccc(Cl)cc1`, the Potency result in assay [1], in [2], in assay [3], in [4], in [8] and in [12] was “inactive” in each case. Also, the Potency result in [14] and in assay [17] was “inactive” each time. Further, the call in assay [5], in assay [9], in [10], in [11], in [18] and in assay [15] was inactive. Moreover, in assay [16], the outcome was inactive.
As for `O=C(O)CCSSCCC(=O)O`, the Potency result in [1], in assay [2], in assay [3], in assay [12], in [14] and in assay [17] was “inactive” throughout. In addition, the result in assay [19], in assay [5], in assay [9], in assay [10], in assay [11] and in assay [18] was inactive. Moreover, the compound was classed as inactive in assay [15] and in assay [16].
With `CCCC/C=C\CCCCCCCCCC=O`, the Potency result in [1], in assay [2], in [3], in assay [4], in assay [8] and in [13] was “inactive” each time. Also, the Potency entry in assay [14] and in assay [17] was “inactive” throughout. Further, the outcome in assay [5], in [7], in [9], in assay [10], in assay [11] and in [18] was inactive. The compound was called inactive in assay [15] and in assay [16]. In assay [20], the activity change, positive = activation is 2.29%.
As to `O=C(O)C(=O)Cc1ccccc1`, the Potency entry in [1], in [2], in assay [3], in [12], in [14] and in assay [17] was “inactive” in each case. For the same compound, the call in assay [19], in [5], in [9], in assay [10], in [11] and in assay [18] was inactive. Besides, the compound was classed as inactive in assay [15] and in assay [16]. The Potency in [8] was 30.6 µM (active).
Consider `C=COCCOCCOCCOC=C`, for which the Potency result in assay [1], in [2], in assay [3], in [8], in assay [12] and in assay [14] was “inactive” in each case. In [17], the Potency entry was “inactive”. The compound was called inactive in [19], in assay [5], in [9], in [10], in assay [11] and in assay [18]. In addition, the compound was classed as inactive in assay [15] and in assay [16].
With `O=C(CCN1CCN(CCO)CC1)N1c2ccccc2Sc2ccc(C(F)(F)F)cc21`, the Potency entry in assay [1], in assay [2], in assay [3], in [8], in assay [12] and in assay [14] was “inactive” throughout. Moreover, the Potency result in [17] was “inactive”. Besides, the call in [19], in [5], in assay [9], in assay [10], in assay [11] and in [18] was inactive. The call in [15] and in assay [16] was inactive.
For `O=S(O)(O)=S`, the activity change, negative = inhibition in assay [1] is 1.12% [at 10.5 µM]. Further, the viability change, negative = cytotoxic in assay [2] was 1.44% [at 8.39 µM]; in assay [5] it was 0.0211% [at 8.39 µM]. The activity change, negative = cytotoxicity was 0.559% [at 8.39 µM] in assay [3], -1.07% [at 6.97 µM] in assay [9], 0.0189% [at 14 µM] in assay [12] and 4.23% [at 6.97 µM] in [18]. Also, the activity, negative = inhibition in assay [19] is -2.22% [at 8.39 µM]. The figures for the activation in [7], in [8] and in assay [11] were -0.09% [at 8.39 µM], 8.08% [at 8.39 µM] and -1% [at 7.01 µM], respectively. In assay [10], the activation (H2AX phosphorylation) is 2.44% [at 14 µM]. The activity change, positive = activation in assay [20] is 4.43% [at 8.39 µM]. Besides, the figures for the activity change, negative = cytotoxic in [14] and in assay [16] were 0.732% [at 6.97 µM] and 5.36% [at 6.97 µM], respectively. Also, in assay [15], the cytotoxicity is 0.0066% [at 6.97 µM]. Also, the cytotoxicity increase in assay [17] is -0.26% [at 6.97 µM].
